Screening data (PubChem BioAssay)
CR mimetic SO – yeast age-related superoxide inhibition as caloric restriction mimetic; superoxide response (% of plate mean), % at 10 µM; 330,000 compounds, 0.18% hits; AID 2690; S. cerevisiae aged cells, superoxide DHE fluorescence; hits give low values;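 active = superoxide response under a set limit, about three screen SD below normal, cut at about 65% in these data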;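 note: yeast aged for seven days with compound at 30 °C before DHE staining; 100% = average MFI of all compound-treated wells on the plate with controls excluded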
HIF activator – HIF pathway transcriptional activation. U2OS HRE-luciferase reporter, luminescence; normalized: DMSO 0%, desferrioxamine 100%. activation, % at 7.5 µM (by protocol). 300,000 compounds, 0.32% hits. AID 1910;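 active = mean activation of at least 10% of the iron chelator positive control signal, with at least half of replicates also reaching 10%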
AHR act – human AHR activation. 320,000 compounds, 2.5% hits. AHR-responsive luciferase reporter cells, luminescence. activation, % at 5 µM. AID 2796; in the data active = activation above about 47%;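 note: 0% = vehicle wells and 100% = reference agonist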
PLC-beta3 inh – blocks human PLC-beta3 enzyme activity | inhibition, % at 12.2 µM | 370,000 compounds, 0.18% hits | Purified PLC-beta3, fluorogenic substrate, fluorescence; in the data active = inhibition above about 11%;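 note: 0% = median of compound wells on plate and 100% = full blocker control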
sPLA2-III inh – Blocks human group III sPLA2 activity | QFRET BODIPY PC-A2 liposome hydrolysis, fluorescence | inhibition, % at 12.2 µM | 370,000 compounds, 0.56% hits;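 active = inhibition above mean plus 3 SD of compounds lying within the high and low control bounds, cut at about 19% in these data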;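 note: 0% = median of test compound wells and 100% = no enzyme DMSO wells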
Target sequence (Q9NZ20 whole entry, looked up): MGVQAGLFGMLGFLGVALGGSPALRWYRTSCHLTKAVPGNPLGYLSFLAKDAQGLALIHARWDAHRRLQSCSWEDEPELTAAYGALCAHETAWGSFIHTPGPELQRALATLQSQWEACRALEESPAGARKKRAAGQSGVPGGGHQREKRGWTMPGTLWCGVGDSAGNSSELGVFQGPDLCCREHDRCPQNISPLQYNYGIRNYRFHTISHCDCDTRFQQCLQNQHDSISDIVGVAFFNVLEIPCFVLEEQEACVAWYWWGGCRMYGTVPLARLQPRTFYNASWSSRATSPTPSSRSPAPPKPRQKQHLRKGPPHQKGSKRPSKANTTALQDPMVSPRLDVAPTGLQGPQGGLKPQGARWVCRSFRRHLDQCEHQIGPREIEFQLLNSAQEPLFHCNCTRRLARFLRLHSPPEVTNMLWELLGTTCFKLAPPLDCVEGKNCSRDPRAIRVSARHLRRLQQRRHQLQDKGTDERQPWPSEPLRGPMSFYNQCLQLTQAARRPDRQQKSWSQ
PLC-gamma1 inh – PLC-gamma1 (human) inhibition, primary screen. P19174. purified PLC-gamma1, fluorogenic substrate, fluorescence. inhibition, % at 12.2 µM. 370,000 compounds, 0.84% hits. AID 720700; in the data active = inhibition above about 9.5%
AHR act confirm – human AHR activation, confirmation | human cells, AHR-responsive luciferase reporter, luminescence | shares compounds with AHR act | AID 2845 | activation, % at 9 µM | 2,300 compounds, 87% hits; in the data active = activation above about 49%;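 note: HepG2 hepatoma cells carrying a DRE-driven firefly luciferase reporter; 0% = vehicle wells and 100% = reference agonist wells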
PXR counter – counter-screen for AHR activators: human PXR activators | activation, % at 11.6 µM | cell-based PXR reporter, luciferase luminescence | AID 434939 | shares compounds with AHR act | 2,300 compounds, 88% hits; in the data active = activation above about 11%;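 note: human hepatoma DPX-2 cells expressing full-length human PXR; 0% = DMSO and 100% = reference agonist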
Starred values were filed as active, the others as inactive; i = inactive; · = not tested or not shown. This is a sample that favours compounds with a hit; in the whole collection about 3.9% have one here.

SMILES	CR mimetic SO	HIF activator	AHR act	PLC-beta3 inh	sPLA2-III inh	PLC-gamma1 inh	AHR act confirm	PXR counter
COC(=O)c1c(-c2cccnc2)csc1NC(=O)c1ccc2c(c1)OCO2	97	3	114*	-24	1	-11	23	5
O=C(NC(=S)NCCc1ccccn1)c1ccccc1	104	2	100*	7	4	-2	62*	12*
NS(=O)(=O)c1ccc(N/N=C/C=C/c2ccccc2[N+](=O)[O-])cc1	98	5	82*	-8	-49	5	6	25*
Cc1ccn(CCNC(=O)C2CCC(=O)N(Cc3ccc(Cl)cc3)C2)n1 (stereo not given)	95	1	1	-7	6	-1	·	·
COc1ccc(N2CCN(C(=O)c3cc4c(-c5ccc(Cl)cc5)nn(C)c4s3)CC2)cc1	101	·	90*	-2	2	-3	121*	33*
CC(=O)c1c(C)nc(-c2ccc(Cl)cc2)nc1NC(=O)C(C)C	103	1	116*	3	-7	1	137*	46*
O=C(CSc1nnc(-c2ccc(Cl)cc2)n1-c1ccccc1)Nc1ccc2c(c1)OCCO2	·	·	·	-3	3	-1	·	·
Cc1ccc(-n2c(-c3cn(C)nc3C)n[nH]c2=S)cc1	101	-1	1	·	·	·	·	·
CC(=O)N1N=C(c2ccc3ccccc3c2)OC1(C)C	97	1	-3	-98	-6	-100	·	·
CN1CC=C(c2ccc(C(F)(F)F)cc2)N(c2ccc(Br)cc2)C1=O	·	·	·	2	-7	3	·	·
CCCN1C(=O)c2cc(C(=O)Nc3ccccc3OC)ccc2C1Nc1ccccc1OC (stereo not given)	108	-1	94*	-8	1	0	65*	72*
N#CC(C#N)=C1C=CC=CN1/C(=C\c1ccco1)C(=O)c1ccc(Br)cc1	105	·	189*	-20	3	-17	180*	61*
Cc1cccc(C)c1OCCN1CCCC1	112	-1	95*	0	1	0	3	11*
CCCCNC(=O)NC1CCN(CC(=O)Nc2ccc3c(c2)OCCO3)CC1	·	·	·	-3	12	-1	·	·
Clc1ccc(-c2n[nH]c3c2CCC3)cc1Cl	97	-2	100*	-3	-4	-1	99*	21*
Cn1cnc(S(=O)(=O)N2CCCCC2c2cc(C(=O)Nc3ccccc3Cl)no2)c1 (stereo not given)	·	·	·	5	-6	1	·	·
Cn1ncc(C(=O)Nc2ccc(OC(F)(F)F)cc2)c1-n1cccc1	82	2	80*	-6	-5	2	100*	30*
Nc1nc(Nc2ccc(Cl)cc2)nc(NCCO)c1[N+](=O)[O-]	105	1	111*	-1	-1	5	193*	25*
COCCNC(=S)N/N=C(\C)c1ccccc1OC	98	-1	42	-2	11	-6	·	·
CCOc1ccc(-n2c(SC/C=C/c3ccccc3)nnc2-c2cccs2)cc1	·	·	·	-3	-11	1	·	·
COc1ccc(C(=O)N/N=C/c2ccc3cccc(OCc4ccccc4)c3n2)cc1	98	2	81*	i	-10	i	81*	22*
FC(F)(F)c1nc(-c2ccncc2)ncc1-c1nnnn1-c1ccccc1	95	0	1	2	-6	2	·	·
CCCCNC(=O)C1(C)CCN1C(=O)Cc1ccc(OC)cc1 (stereo not given)	·	·	·	-1	6	3	·	·
Cc1ccc(C(=O)N/N=C/c2ccc3c(c2)OCO3)o1	104	2	142*	-21	6	-15	98*	21*
COc1ccc(/C(C)=N/Nc2ccc(C(=O)O)cc2)c(OC)c1	107	1	-1	-5	0	-5	·	·
SMILES	CR mimetic SO	HIF activator	AHR act	PLC-beta3 inh	sPLA2-III inh	PLC-gamma1 inh	AHR act confirm	PXR counter
N/C(=N\OC(=O)c1cc(Cl)ccc1Cl)c1ccccn1	118	-1	122*	-3	-4	4	64*	17*
O=C1c2ccccc2-n2c1nc1ccccc1c2=O	145	0	108*	7	0	3	155*	30*
C(=N\Nc1nc2ccccc2[nH]1)/c1ccc2c(c1)OCO2	·	5	·	-29	3	-17	·	·
Cc1ccc(NC(=O)Cc2cccc(OC(F)F)c2)c(S(=O)(=O)N2CCOCC2)c1	·	·	·	3	7	6	·	·
O=C(NCCc1ccccn1)c1c(-c2ccsc2)sc2ccccc12	90	·	128*	3	-4	1	92*	161*
O=C(Nc1nccs1)C(c1ccccc1)N1CCCCC1 (stereo not given)	88	0	-1	-2	-6	2	·	·
CCCNC(=O)c1cc2cc([N+](=O)[O-])ccc2s1	104	-1	-5	-2	-1	1	·	·
c1ccc(-c2nc3c(ccc4ccccc43)[nH]2)nc1	89	2	95*	i	9	i	138*	11*
Clc1ccc(-c2nnc3n2N=C(c2ccc(-c4ccccc4)cc2)CS3)c(Cl)c1	·	·	·	3	3	-1	·	·
COc1cc(NC(=O)c2ccc(F)cc2)ccc1NC(=O)c1cc2ccccc2o1	103	2	-1	-3	-1	-5	·	·
Cc1ccc([N+](=O)[O-])cc1NC(=O)c1ccc2c(c1)OCO2	99	0	115*	3	3	4	100*	25*
C=CCc1c(C)nc(-c2ccccc2)nc1Nc1ccccc1O	122	0	121*	-1	-32	2	88*	134*
CCOc1cc(N)c(Cl)cc1C(=O)NCC1CN(Cc2ccc(F)cc2)CCO1 (stereo not given)	91	0	90*	-1	-8	0	63*	181*
COCCCNC(=O)c1sc2ncnc(N3CCc4ccccc4C3)c2c1C	106	0	100*	-10	3	-8	82*	20*
COC(=O)[C@]12C[C@H](CC(=O)NCc3ccc(OC)c(OC)c3)C(=O)N(Cc3cccc4ccccc34)C1=C[C@H](C(C)(C)C)O[C@@H]2C	·	·	·	5	-9	3	·	·
CCSc1ncc(/C=N/Nc2ccccc2)n1C	112	1	89*	-3	2	-1	145*	49*
O=[N+]([O-])c1cc(/C=N/NC(=S)Nc2ccccc2Cl)ccc1Cl	99	·	16	-1	4	5	·	·
Cc1cccc(-c2cnc(C(O)c3ccc(-c4ccccc4)cc3)[nH]2)c1 (stereo not given)	·	·	·	-2	-18	-2	·	·
Oc1ccc(-c2nn[nH]n2)c2cccnc12	·	·	·	-12	-1	-6	·	·
COc1ccc(C2=NCCn3nc4cc(C(F)(F)F)ccc4c32)cc1	98	-2	80*	-3	-1	-1	69*	42*
